Inconclusive results are not listed. Values without a mark were called inactive. Active and inactive are the calls of the source. Unless noted, the call rests on the fitted dose curve; in most records, active means well fitted curve in the direction sought with a large enough effect in the repeat runs; inconclusive means weak or mixed curves; inactive means no such curve, though single readings can be large; an effect the other way counts as inactive or inconclusive.

A short description of experiment [1]: qHTS assay to identify aromatase inhibitors - cell viability counter screen (AID 743084).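 Further: cells stimulated with testosterone during compound exposure; nearly all actives have a fitted effect of over 55% in size.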 Background: Quantitative high-throughput screening tests each substance at several concentrations.
Experiment [2] concerns the target Aryl hydrocarbon receptor (Homo sapiens) (UniProt P35869). In words: qHTS assay to identify small molecule that activate the aryl hydrocarbon receptor (AhR) signaling pathway (AID 743085). Further: nearly all actives have a fitted effect of over 15% in size. Further: potency means the concentration at half of the fitted maximal effect.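 On activation: HG2L7.5c1 human HepG2 liver cells with stably integrated DRE-driven firefly reporter; series mostly up to about 70 µM.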 Put shortly: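 Cell line HG2L7.5c1 (human hepatoma, 20× DRE-luc). Plated, 5 h 37C, compound/DMSO added, 24 h 37C. CellTiter-Fluor 30 min 37C → fluorescence; then ONE-Glo 30 min RT → luminescence.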

Experiment [3] is described as follows: qHTS assay to identify small molecule that activate the aryl hydrocarbon receptor (AhR) signaling pathway - cell viability counter screen (AID 743086). Further: series mostly up to about 70 µM; nearly all actives have a fitted effect of over 45% in size. Put shortly: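 Cytotoxicity counter screen: CellTiter-Fluor signal (30 min, 37 C) in 4000 HepG2 cells/well carrying the DRE-luciferase reporter, following 24 h compound exposure at 37 C.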
Experiment [4] in a line: qHTS assay to identify small molecule antagonists of the peroxisome proliferator-activated receptor gamma (PPARg) signaling pathway - cell viability counter screen (AID 743194). Further: nearly all actives have a fitted effect of over 55% in size. As to conditions: Potency: co-treated with 50 nM rosiglitazone. Put shortly:
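Viability was measured as CellTiter-Glo luminescence in GeneBLAzer PPARg UAS-bla HEK293H cells. These cells had been exposed 17 h at 37 C to compounds together with rosiglitazone at 50 nM final, with the beta-lactamase readout taken in the same wells.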

Experiment [5] in a line: qHTS assay for small molecule agonists of the antioxidant response element (ARE) signaling pathway (AID 743202; active means well fitted activation curve with a large enough effect in the signal ratio in the repeat runs, not every such curve was filed as active; the % refers to the signal ratio; further: potency means the concentration at half of the fitted maximal effect). Put shortly:
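Beta-lactamase reporter activity, read as fluorescence intensity, reflects ARE/Nrf2 pathway induction in HepG2 cells after 16 h compound exposure at 37 C; substrate loading was 2 h at room temperature.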

Experiment [6] can be described thus: qHTS assay for small molecule agonists of the antioxidant response element (ARE) signaling pathway - cell viability counter screen (AID 743203; calls by dose curve; further: nearly all actives have a fitted effect of over 55% in size). Put shortly:
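Parallel cytotoxicity read-out for the ARE-bla screen: HepG2 reporter cells, 16 hrs with compounds, then CellTiter-Glo luminescence.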

Experiment [7] can be described thus: qHTS assay for small molecule activators of the heat shock response signaling pathway - cell viability counter screen (AID 743209). Further: nearly all actives have a fitted effect of over 50% in size. Put shortly:
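To flag cytotoxic compounds, HSE-bla HeLa cells plated at 1500 cells/well were dosed for 5 h at 37 C, followed by the reporter FRET read and then CellTiter-Glo, with luminescence recorded 30 min after reagent addition.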

Experiment [8] can be described thus: qHTS assay for small molecule activators of the heat shock response signaling pathway (AID 743210; active means well fitted activation curve with a large enough effect in the signal ratio in the repeat runs, with a control signal flat, not every such curve was filed as active; the % refers to the signal ratio;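 further: HeLa cells with beta-lactamase reporter driven by heat shock elements; series mostly up to about 63 µM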). Put shortly: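 Fluorescence from a cleaved B/G FRET substrate (2.5 h, room temp) reports HSE-driven beta-lactamase in HeLa cells treated 5 h at 37 C with DMSO-dissolved compounds.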
Experiment [9] in a line: qHTS assay to identify small molecule agonists of the peroxisome proliferator-activated receptor delta (PPARd) signaling pathway - cell viability counter screen (AID 743211). Further: nearly all actives have a fitted effect of over 55% in size. Put shortly:
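HEK293H PPARd-bla, 3000 cells/well; 5 h preincubation 37C/5% CO2; cpd in DMSO, 17 h 37C; B/G FRET substrate 2 h RT; CellTiter-Glo 30 min RT, luminescence.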

Experiment [10] addresses Peroxisome proliferator-activated receptor delta (Homo sapiens) (UniProt Q03181). In words: qHTS assay to identify small molecule agonists of the peroxisome proliferator-activated receptor delta (PPARd) signaling pathway (AID 743212; calls by dose curve;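 further: HEK293H cells with PPARd UAS beta-lactamase reporter GeneBLAzer system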). Put shortly:
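Steps: seed PPARd-bla HEK293H cells; incubate 5 h, 37 C, 5% CO2; add compounds in DMSO; incubate, 37 C; add LiveBLAzer B/G FRET substrate; hold 2 h at room temperature; measure fluorescence.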

Experiment [11] can be described thus: qHTS assay to identify small molecule antagonists of the peroxisome proliferator-activated receptor delta (PPARd) signaling pathway - cell viability counter screen (AID 743213). Further: nearly all actives have a fitted effect of over 50% in size. Put shortly: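 Agonist-stimulated (L165041, 300 nM final) HEK293H PPARd UAS-bla cells are exposed to compounds for 17 h at 37 C, and ATP-based luminescence (CellTiter-Glo) from the same wells reports cytotoxicity.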

The target of experiment [12] is Peroxisome proliferator-activated receptor delta (Homo sapiens) (UniProt Q03181). In words: qHTS assay to identify small molecule antagonists of the peroxisome proliferator-activated receptor delta (PPARd) signaling pathway (AID 743215; active means well fitted inhibition curve with a large enough effect in the signal ratio in the repeat runs, not every such curve was filed as active; the % refers to the signal ratio; further: series mostly up to about 62 µM). Put shortly: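 Screen format: qHTS, antagonist mode. HEK293H PPARd-bla cells received compound and 300 nM L165041 (final), 17 h, 37 C. Beta-lactamase detected via FRET substrate fluorescence, 2 h, room temperature.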
Chain of Peroxisome proliferator-activated receptor delta (Homo sapiens) (Q03181 whole entry, looked up): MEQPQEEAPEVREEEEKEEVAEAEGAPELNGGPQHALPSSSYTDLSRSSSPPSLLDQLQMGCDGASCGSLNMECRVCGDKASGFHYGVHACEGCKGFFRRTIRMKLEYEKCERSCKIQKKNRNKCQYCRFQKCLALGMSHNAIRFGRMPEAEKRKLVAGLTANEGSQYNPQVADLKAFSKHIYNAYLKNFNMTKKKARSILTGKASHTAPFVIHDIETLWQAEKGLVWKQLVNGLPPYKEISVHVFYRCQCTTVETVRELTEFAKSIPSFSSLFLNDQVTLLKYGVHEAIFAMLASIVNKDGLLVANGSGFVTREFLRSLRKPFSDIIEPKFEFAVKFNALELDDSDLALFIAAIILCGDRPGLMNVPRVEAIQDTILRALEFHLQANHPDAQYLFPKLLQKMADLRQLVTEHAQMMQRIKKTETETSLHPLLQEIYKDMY

A short description of experiment [13]: qHTS assay to identify small molecule agonists of the farnesoid-X-receptor (FXR) signaling pathway - cell viability counter screen (AID 743218). Further: nearly all actives have a fitted effect of over 45% in size. Put shortly:
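Same-well cytotoxicity check on FXR-UAS-bla HEK 293T cells: 5 h attachment, 16 h compound at 37 C, CellTiter-Glo luminescence read at room temperature after 30 min.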

Experiment [14] can be described thus: qHTS assay to identify small molecule antagonists of the farnesoid-X-receptor (FXR) signaling pathway - cell viability counter screen (AID 743221; active means well fitted cell-killing curve with a large enough effect in the repeat runs, not every such curve was filed as active; further: nearly all actives have a fitted effect of over 50% in size). Put shortly:
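Luminescence from CellTiter-Glo measures cytotoxicity in GeneBLAzer FXR-UAS-bla HEK 293T cells. Cells were exposed to compounds with 50 uM chenodeoxycholic acid (final) for 16 h at 37 C, in wells also used for the reporter readout.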

Experiment [15] concerns the target Peroxisome proliferator-activated receptor gamma (Homo sapiens) (UniProt P37231). In words: qHTS assay to identify small molecule antagonists of the peroxisome proliferator-activated receptor gamma (PPARg) signaling pathway (AID 743191; calls by dose curve; further: series mostly up to about 63 µM; nearly all actives have a fitted effect of over 30% in size). Put shortly: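 Beta-lactamase reporter under UAS control in HEK293H PPARg-bla cells; compound treatment 17 h at 37C. Read-out: fluorescence intensity after 1 h room-temperature incubation with LiveBLAzer B/G FRET substrate.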

The target in experiment [16] is Vitamin D3 receptor (Homo sapiens) (UniProt P11473). Nature of the experiment: qHTS assay to identify small molecule agonists of the vitamin D receptor (VDR) signaling pathway (AID 743222; calls by dose curve). Put shortly:
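Using LiveBLAzer B/G FRET detection, agonism was scored in VDR-bla cells exposed overnight (16 h, 37C) to DMSO-dissolved compounds; substrate incubation was 2 h at room temperature.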

For experiment [17] the target is unchanged. In words: qHTS assay to identify small molecule antagonists of the vitamin D receptor (VDR) signaling pathway (AID 743223; active means well fitted inhibition curve with a large enough effect in the signal ratio in the repeat runs, not every such curve was filed as active; the % refers to the signal ratio). Put shortly:
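Antagonist mode uses 1alpha,25-dihydroxyvitamin D3 at 3 nM final as stimulus. VDR-bla cells receive compounds in DMSO, incubate 16 h at 37C, then a beta-lactamase FRET substrate for 2 h at room temperature before fluorescence measurement.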

In experiment [18] the target is Bile acid receptor (Homo sapiens) (UniProt Q96RI1). In words: qHTS assay to identify small molecule antagonists of the farnesoid-X-receptor (FXR) signaling pathway (AID 743217; active means well fitted inhibition curve with a large enough effect in the signal ratio in the repeat runs, not every such curve was filed as active; the % refers to the signal ratio). Put shortly:
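Quantitative HTS, beta-lactamase reporter format: FXR-UAS-bla HEK 293T cells co-treated 16 h at 37 °C with compounds and 50 uM final chenodeoxycholic acid, then read by B/G FRET fluorescence.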

Experiment [19] has the same target. Nature of the experiment: qHTS assay to identify small molecule agonists of the farnesoid-X-receptor (FXR) signaling pathway (AID 743220; active means well fitted activation curve with a large enough effect in the signal ratio in the repeat runs, not every such curve was filed as active; the % refers to the signal ratio). Put shortly:
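FXR-UAS-bla HEK 293T cells carrying a UAS-driven beta-lactamase reporter were plated for 5 h at 37C/5% CO2, then exposed to DMSO-dissolved Tox21 10K compounds for 16 h at 37C. A LiveBLAzer B/G FRET substrate was loaded for 2 h at room temperature before fluorescence reading.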

Chain of Vitamin D3 receptor (Homo sapiens) (P11473 whole entry, looked up): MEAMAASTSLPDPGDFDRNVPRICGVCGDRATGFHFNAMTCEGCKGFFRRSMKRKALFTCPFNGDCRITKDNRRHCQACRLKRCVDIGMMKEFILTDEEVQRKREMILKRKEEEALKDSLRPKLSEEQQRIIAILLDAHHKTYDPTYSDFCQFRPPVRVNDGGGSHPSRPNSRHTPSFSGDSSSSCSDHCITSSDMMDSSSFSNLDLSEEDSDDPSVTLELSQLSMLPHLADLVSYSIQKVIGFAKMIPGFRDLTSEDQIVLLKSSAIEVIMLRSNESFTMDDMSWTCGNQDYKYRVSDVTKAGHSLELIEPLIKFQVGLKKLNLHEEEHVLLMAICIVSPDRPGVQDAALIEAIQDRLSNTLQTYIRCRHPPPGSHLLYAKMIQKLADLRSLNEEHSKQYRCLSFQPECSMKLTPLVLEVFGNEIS
Chain of Bile acid receptor (Homo sapiens) (Q96RI1 whole entry, looked up): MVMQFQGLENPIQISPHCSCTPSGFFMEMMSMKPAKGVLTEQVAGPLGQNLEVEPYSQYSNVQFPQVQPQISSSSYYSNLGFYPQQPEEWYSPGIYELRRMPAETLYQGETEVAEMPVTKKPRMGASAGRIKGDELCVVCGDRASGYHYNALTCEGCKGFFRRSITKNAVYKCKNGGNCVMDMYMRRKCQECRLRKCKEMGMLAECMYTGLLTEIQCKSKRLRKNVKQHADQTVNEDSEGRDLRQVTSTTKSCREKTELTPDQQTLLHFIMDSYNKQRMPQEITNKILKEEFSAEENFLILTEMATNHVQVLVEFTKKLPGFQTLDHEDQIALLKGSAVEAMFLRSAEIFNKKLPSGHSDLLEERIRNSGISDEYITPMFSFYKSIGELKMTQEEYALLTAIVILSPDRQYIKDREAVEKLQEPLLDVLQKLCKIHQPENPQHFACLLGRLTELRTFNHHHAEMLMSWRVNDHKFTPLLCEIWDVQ
Chain of Aryl hydrocarbon receptor (Homo sapiens) (P35869 whole entry, looked up): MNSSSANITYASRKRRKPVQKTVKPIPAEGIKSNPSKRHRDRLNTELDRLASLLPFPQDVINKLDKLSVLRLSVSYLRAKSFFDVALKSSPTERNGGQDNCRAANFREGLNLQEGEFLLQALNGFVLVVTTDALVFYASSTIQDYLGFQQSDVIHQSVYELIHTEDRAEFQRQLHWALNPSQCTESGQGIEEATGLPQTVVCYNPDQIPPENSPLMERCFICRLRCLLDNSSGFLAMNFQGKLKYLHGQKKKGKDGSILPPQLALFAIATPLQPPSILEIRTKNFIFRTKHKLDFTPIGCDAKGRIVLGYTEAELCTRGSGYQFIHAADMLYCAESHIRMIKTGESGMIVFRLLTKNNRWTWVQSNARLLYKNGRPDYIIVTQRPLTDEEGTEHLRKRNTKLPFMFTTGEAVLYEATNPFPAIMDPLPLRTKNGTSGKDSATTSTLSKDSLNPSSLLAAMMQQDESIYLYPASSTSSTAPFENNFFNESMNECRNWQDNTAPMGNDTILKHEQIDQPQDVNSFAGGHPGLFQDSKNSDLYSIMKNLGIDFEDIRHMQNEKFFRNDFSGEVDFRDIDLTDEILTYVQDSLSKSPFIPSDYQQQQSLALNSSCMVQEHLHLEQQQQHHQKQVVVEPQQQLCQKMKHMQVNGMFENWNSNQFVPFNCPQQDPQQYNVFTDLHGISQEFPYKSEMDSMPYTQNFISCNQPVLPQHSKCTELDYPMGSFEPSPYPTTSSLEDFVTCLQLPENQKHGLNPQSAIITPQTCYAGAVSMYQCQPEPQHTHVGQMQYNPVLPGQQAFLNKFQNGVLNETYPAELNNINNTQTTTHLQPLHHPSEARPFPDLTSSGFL
Chain of Peroxisome proliferator-activated receptor gamma (Homo sapiens) (P37231 whole entry, looked up): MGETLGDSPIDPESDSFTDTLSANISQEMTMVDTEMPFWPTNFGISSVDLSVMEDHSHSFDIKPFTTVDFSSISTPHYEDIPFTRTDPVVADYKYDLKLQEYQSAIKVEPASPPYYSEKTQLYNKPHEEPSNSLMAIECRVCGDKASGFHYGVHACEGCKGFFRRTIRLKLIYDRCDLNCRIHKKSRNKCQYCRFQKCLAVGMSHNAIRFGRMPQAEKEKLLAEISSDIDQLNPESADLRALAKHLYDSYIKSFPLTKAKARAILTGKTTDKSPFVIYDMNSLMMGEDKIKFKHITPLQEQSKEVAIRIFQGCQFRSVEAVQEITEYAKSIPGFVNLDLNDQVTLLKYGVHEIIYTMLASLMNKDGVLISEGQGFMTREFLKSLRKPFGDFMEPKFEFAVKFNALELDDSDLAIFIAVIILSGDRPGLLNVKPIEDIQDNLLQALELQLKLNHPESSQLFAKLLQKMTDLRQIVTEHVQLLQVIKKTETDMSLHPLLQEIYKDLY

Regarding `O=C/C=C/c1ccco1`, the Potency result in experiment [1], in experiment [2], in experiment [3], in [4], in experiment [5] and in experiment [6] was “inactive” throughout. Further, the Potency result in [7], in experiment [8], in experiment [9], in [11], in [12] and in experiment [13] was “inactive” each time. Further, the Potency result in [14] was “inactive”. In experiment [10], the compound was classed as inactive.

For `C[C@@H](N)[C@@H](O)c1ccccc1`, the Potency result in experiment [1], in experiment [2], in [3], in experiment [15], in experiment [4] and in experiment [5] was “inactive” throughout. Also, the Potency entry in experiment [6], in experiment [7], in experiment [9] and in experiment [13] was “inactive” each time. For the same compound, the compound was called inactive in experiment [10].

With `CCCCCCCCSC(=O)Oc1cc(Cl)nnc1-c1ccccc1`, the Potency result in [1], in experiment [2], in experiment [3], in experiment [4], in experiment [5] and in [6] was “inactive” throughout. In addition, the Potency entry in [7], in experiment [8], in experiment [9], in experiment [12], in experiment [13] and in experiment [14] was “inactive” throughout. For the same compound, the call in experiment [10], in experiment [16] and in [17] was inactive.

On to `O=C(Cl)/C=C/C(=O)Cl`, for which the Potency result in experiment [1], in experiment [2], in experiment [3], in [4], in experiment [6] and in experiment [7] was “inactive” in each case. The Potency result in experiment [8], in experiment [9], in [11], in experiment [12], in [13] and in [14] was “inactive” throughout. In experiment [5], the Potency was 22 µM (active). Moreover, the outcome in experiment [10], in experiment [18], in [19] and in [16] was inactive.

As for `O=C1CC(=O)NC(=O)N1`, the Potency result in experiment [1], in experiment [2], in experiment [3], in [15], in experiment [4] and in experiment [5] was “inactive” in each case. The Potency result in [6], in experiment [7], in experiment [8], in [9], in [12] and in [13] was “inactive” in each case. Further, the Potency entry in experiment [14] is “inactive”. The outcome in [18], in [19], in [16] and in [17] was inactive.

In the case of `CCNP(=S)(OC)O/C(C)=C/C(=O)OC(C)C` (centres undefined), the Potency entry in experiment [1], in [3], in [15], in experiment [4], in experiment [5] and in experiment [6] was “inactive” throughout. Further, the Potency result in experiment [7], in experiment [8], in experiment [9], in experiment [11], in [13] and in experiment [14] was “inactive” in each case. Further, the Potency in [2] is 4.86 µM (active). Also, the result in experiment [16] and in [17] was inactive.

Consider `CCOC(=O)N(C)N=O`, for which the Potency entry in [1], in experiment [2], in experiment [3], in experiment [15], in experiment [4] and in experiment [6] was “inactive” each time. For the same compound, the Potency entry in experiment [7], in experiment [8], in experiment [9], in experiment [12], in experiment [13] and in experiment [14] was “inactive” each time. The compound was classed as inactive in experiment [16] and in experiment [17].

Consider `OP(O)c1ccccc1`, for which the Potency result in experiment [1], in experiment [2], in experiment [3], in experiment [4], in [5] and in experiment [6] was “inactive” each time. The Potency entry in experiment [7], in experiment [8], in experiment [9], in experiment [12], in [13] and in experiment [14] was “inactive” each time. The call in experiment [10], in experiment [18], in experiment [19] and in experiment [17] was inactive.

The record behind these values is PubChem BioAssay (Tox21).
